Screening results from PubChem BioAssay.
PLK1 PBD block: blocks phosphopeptide binding to human PLK1 polo-box domain | Plk1 PBD binding of FITC phosphopeptide, fluorescence polarization | P53350 | Potency, µM, without a hit: max response, negative = inhibition, usual class: inhibitors | hit rate 2.8% among 360,000; note: potency is the fitted concentration of half-maximal effect; series mostly up to about 57 µM; % is set by controls: 0 for no effect and ±100 for the full control effect; nearly all actives have a fitted effect of over 65% in size
HP1b binding inh: blocks HP1-beta chromodomain binding to methylated histone tails | AlphaScreen HP1-beta / biotin-H3K9me3 peptide binding | Potency, µM (top dose mostly 114 µM), for the others: at the top dose activity change, negative = inhibition, actives largely listed as inhibitors | AID 540317 | hit rate 0.56% among 390,000; note: potency is the fitted concentration of half-maximal effect; nearly all actives have a fitted effect of over 70% in size
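HP1-beta protein (50 nM final) preincubated 30 min at room temperature with biotinylated H3(1-18)K9me3 peptide (50 nM) in PBS pH 7.4, 0.01% Tween-20, then compound added for 30 min. AlphaScreen streptavidin donor/nickel chelate acceptor beads (10 ug/mL final), 30 min dark, luminescence read.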
BAZ2B block: BAZ2B (human) inhibition. AlphaScreen BAZ2B-H3K14Ac peptide displacement. hit rate 4.4% among 360,000. Potency, µM (titrated, usually from 114 µM), for inactives: at the top dose activity change, negative = inhibition, usual class: inhibitors. Q9UIF8. AID 504333; note: potency is the fitted concentration of half-maximal effect; % is set by controls: 0 for no effect and ±100 for the full control effect; nearly all actives have a fitted effect of over 60% in size
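Multi-concentration screen (max 110 uM) measuring displacement of acetylated histone H3 peptide from BAZ2B by AlphaScreen, using 50 nM protein, 50 nM peptide and 10 ug/mL streptavidin donor plus Ni-chelate acceptor beads.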
G9a block: blocks human histone lysine methyltransferase G9a. Q96KQ7. G9a H3K9 monomethylation, AlphaScreen, 2 h. Potency, µM (doses to about 102 µM), inactives show at the highest dose activity, negative = inhibition, usual class: inhibitors. hit rate 8.8% among 350,000. AID 504332; note: potency is the fitted concentration of half-maximal effect; % is set by controls: 0 for no effect and ±100 for the full control effect; nearly all actives have a fitted effect of over 75% in size
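Signal arises when biotinylated H3K9 peptide, once monomethylated, bridges streptavidin donor and antibody-captured acceptor beads. Enzyme at 20 nM was preincubated 15 min with test compounds; peptide 500 nM and SAM 20 uM then reacted for 2 h.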
PI5P4K alpha inh: blocks human PI5P4K alpha kinase activity. P48426. PI5P4Kalpha enzyme, ADP-Glo luminescence, 60 min; active compounds read low. max response, %. hit rate 1.2% among 330,000. AID 652105; active = max response of -50% or lower; inconclusive = between -30% and -50%; inactive = -30% or higher; note: value at the top dose of about 77 µM; % is set by controls: 0 for no effect and ±100 for the full control effect
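qHTS, 1536-well: enzyme/substrate mix, compound by pin tool, 5 microM ATP final; RT 60 min; ADP-Glo reagents 1 (45 min) then 2 (30 min); luminescence.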
JMJD2A Tudor: blocks the human JMJD2A Tudor domain. O75164. AlphaScreen JMJD2A-Tudor / H3K4me3 peptide binding. Potency, µM (titrated, usually from 114 µM), without a hit: at the top dose activity change, negative = inhibition, most hits filed as inhibitors. hit rate 4.4% among 390,000; note: potency is the fitted concentration of half-maximal effect; % is set by controls: 0 for no effect and ±100 for the full control effect; nearly all actives have a fitted effect of over 50% in size
The depositor's hits bear a star; ? = inconclusive; · = not tested or not shown; [ ] = another dose, or the depositor's remark. Only some compounds are listed: those with a hit (about 12% of all), similar ones and a draw of the others. Unless noted, calls come from the whole dose curve; as a rule, active = well fitted curve in the direction sought with a large enough effect; inconclusive = small, poorly fitted or top-dose-only effect, or another doubt; inactive = no such curve, though single readings can be large; an effect the other way counts as inactive or inconclusive.

SMILES	PLK1 PBD block	HP1b binding inh	BAZ2B block	G9a block	PI5P4K alpha inh	JMJD2A Tudor
CN(C)c1cccc2c1c(NS(=O)(=O)c1cn(C)cn1)nn2C	-16.5%	51.0%	-19.2%	8.91µM*	-6.6	0.3%
CC(C)c1ccc(CCNC(=O)CSC(=S)N2CCCC2)cc1	26.7µM*	38.4%	16.4%	15.8µM*	-4.8	11.6%
COc1ccc(CCNC(=O)c2ccc3c(=O)n4c(nc3c2)CCC4)cc1OC	-7.8%	22.8%	1.2%	6.2%	1.8	-10.0%
CCOc1ccc(Br)cc1S(=O)(=O)NCCN1CCCC1	-4.8%	35.4%	-34.1%	-35.3%	-8.2	-1.3%
CC(=O)c1ccc(OCC(=O)OCC(=O)Nc2sccc2C(N)=O)cc1	1.4%	39.5%	3.8%	10.3%[12.7 µM]	-11.2	1.4%
COc1ccc(-c2csc(/C(C#N)=C\c3ccc(O)c([N+](=O)[O-])c3)n2)cc1OC	26.7µM*	?	11.2µM*	·	?	12.6µM*
Nc1sc2c(c1C(=O)NC1CC1)CCCC2	18.9µM*	?	·	·	?	?
CCOc1ccc(OCC)c(NS(=O)(=O)c2c(C)[nH]c(=O)[nH]c2=O)c1	·	24.0%	-3.3%	-16.2%[59 µM]	·	-5.8%
COC(=O)c1ccc(Nc2ncnc3c2nc2n3CCCC2)cc1	·	24.2%	-7.4%	-39.3%[59 µM]	·	-15.2%
O=c1c2ccccc2nc2n1CCO2	-9.5%	12.4%	5.0%	-3.3%	-7.1	-4.4%
CNC(=O)c1c(C)nn(-c2ccc(F)c(Cl)c2)c1-c1cc(C)on1	-6.6%	5.9%	0.4%	22.3%[59 µM]	-7.7	-5.4%
O=C(c1ccc2c(c1)N(Cc1ccc(F)cc1)C(=O)c1ccccc1S2(=O)=O)N1CCC(Cc2ccccc2)CC1	·	28.7%	-24.8%	-31.0%[59 µM]	·	-16.2%
O=S(=O)(O)c1ccc(Cl)c(Cl)c1	2.9%	19.4%[57 µM]	·	·	-4.6	-7.6%
CCn1nc(C(=O)OCC(=O)Nc2nc(-c3ccc(OC)cc3)cs2)c2ccccc2c1=O	26.7µM*	-2.9%	-36.6%	?	2.5	-35.1%
CCOC(=O)NC(=O)CSc1nc2ccccc2[nH]1	-1.3%	48.0%	?	56.2µM*	2.4	-1.4%
Cc1ccc(C)c(S(=O)(=O)N2CCN(C(=O)/C=C/c3ccco3)CC2)c1	?	?	?	-21.2%[12.7 µM]	-61.1*	44.7µM*
COc1ccc(N2CCN(C(=O)c3cc(S(=O)(=O)N4CCCCCC4)ccc3OC)CC2)cc1	-0.6%	?	?	50.1µM*	11.0	?
COc1ccc(NS(=O)(=O)c2ccc(N3CCCC3)c(NC(=S)Nc3cccc(C)c3C)c2)cc1	3.77µM*	?	?	1.26µM*	-26.7	56.2µM*
COc1ccc(Nc2cc(C)nc3ccc(OC)cc23)cc1	-4.1%	12.3%	-3.2%	·	-2.6	-20.5%
CC(=O)OCC1=C(C(=O)O)N2C(=O)C(NC(=O)c3ccc(COc4c(C)cccc4Cl)o3)C2SC1 (centres undefined)	-14.6%	10.3%	?	44.7µM*	-27.8	?
Nc1ccccc1SCC(=O)Nc1ccc2c(c1)OCCO2	?	23.2%	-18.8%	28.2µM*	0.2	-5.6%
CN(C)/N=C/c1c(O)ccc2ccccc12	-3.4%	?	44.7µM*	10µM*	-10.3	56.2µM*
Cc1cccc(N2C(=O)CS(=O)(=O)C23C(=O)N(Cc2c(F)cccc2Cl)c2ccccc23)c1 (centres undefined)	·	16.3%	2.4%[57.1 µM]	-32.7%[59 µM]	·	-17.5%
CCOc1ccc2oc(C(=O)Nc3ccc(N4CCOCC4)cc3)c(C)c2c1	-10.7%	35.1%	-5.6%	12.6µM*	-4.3	-5.0%
COc1cc(C(=O)Nc2nc(-c3ccc(F)cc3)cs2)ccc1OCC(=O)N1CCOCC1	26.7µM*	-17.5%	-0.3%	?	-20.9	?
SMILES	PLK1 PBD block	HP1b binding inh	BAZ2B block	G9a block	PI5P4K alpha inh	JMJD2A Tudor
CC(CNC(=O)Cn1ncc2c3ccccc3n(Cc3cccc(Cl)c3)c2c1=O)c1ccccc1 (centres undefined)	·	3.9%	-21.4%	6.0%[59 µM]	·	?
O=C1C[C@@H](c2ccc(O)cc2)Oc2cc(O)cc(O)c21	5.3%	30.8%	0.4%	-10.4%	-3.9	-1.4%
COc1cc(/C=C/C(=O)NC(C)C2CC3CCC2C3)cc(OC)c1OC (centres undefined)	-5.1%	18.6%	3.9%	20.0%	2.1	-4.9%
COc1cccc(NC(=O)c2nnn(CC(=O)Nc3cc(C)cc(C)c3)c2N)c1	26.7µM*	8.0%	-6.0%	12.1%[59 µM]	-16.2	28.2µM*
NCCC(=O)O	·	·	·	34.6%[59 µM]	·	·
Cc1n(CC(O)COC2CCCCC2)c2ccccc2[n+]1C (centres undefined)	0.6%	4.9%	5.8%	?	-10.1	79.4µM*
Cc1cc(Cl)ccc1NNC(=O)CCc1ccccc1	-2.0%	16.8%	-17.2%	28.2µM*	3.0	-13.2%
COCCCNCCCCOc1ccc(Br)cc1C	-11.3%	?	?	10µM*	-7.4	20µM*
Fc1ccc(-n2ncc3c(Nc4ccc(Oc5ccc(Cl)cc5)cc4)ncnc32)cc1	·	28.4%	-1.6%	4.5%[59 µM]	·	1.8%
c1ccc(-c2cccs2)nc1	-8.4%	0.0%	7.3%	31.4%	-1.6	-5.3%
CN1CCN(C2=Nc3c(Cl)cc(Cl)c4cccc2c34)CC1	?	?	28.2µM*	?	3.9	50.1µM*
CC1=NN(c2cc(Cl)c(S(=O)(=O)O)cc2Cl)C(=O)C1	-0.2%	14.3%[57 µM]	·	·	1.1	89.1µM*
CSc1cccc(CNC(=O)C2CCC(=O)N(CCCN3CCCC3=O)C2)c1 (centres undefined)	-1.8%	32.2%	-2.6%	0.9%	0.5	-10.4%
CCOCCCn1c(SCC(=O)Nc2ccccc2)nc2ccccc2c1=O	-8.4%	54.8%	6.2%[0.457 µM]	·	1.2	-1.4%
Cc1cccc(N=Cc2c(O)cc(C)oc2=O)c1	-7.4%	5.5%	11.5%	?	-8.2	-7.1%
COc1ccc(Cl)cc1NC(=S)N(CCCN1CCOCC1)Cc1cn(C)c2ccccc12	5.97µM*	?	?	10µM*	3.4	?
CCOC(=O)[C@@H]1[C@H]2COc3cc(OC)ccc3[C@H]2N2C(=O)N(c3cccc(F)c3)C(=O)[C@@]12C	-8.4%	29.8%	·	·	8.8	-31.4%
CN(C)c1ccc(C(CNC(=O)c2ccccc2F)c2c[nH]c3ccccc23)cc1 (centres undefined)	-23.0%	13.5%	?	?	2.7	?
CCN(C(=O)c1ccc(S(=O)(=O)N2CCOCC2)cc1)C1CCS(=O)(=O)C1 (centres undefined)	-1.3%	27.2%	-3.9%	0.2%[59 µM]	3.0	-7.6%
CCN1CCN(C(=S)c2ccc(-c3ccccc3)cc2)CC1	10.6µM*	-8.7%	-29.0%	31.6µM*	-1.3	-22.1%
CCNC(=S)N(CCc1c(C)[nH]c2ccc(C)cc12)Cc1cccnc1	-7.3%	?	?	10.7%[2.33 µM]	0.5	?
COc1ccc(C)cc1NC(=O)c1ccc(CN2CCN(c3ccccc3)CC2)cc1	-2.7%	-9.3%	?	50.1µM*	1.0	?
